Measurements taken from the supplement of paper PMC9446081.
Hit rate of the full screen: of about 39,000 compounds, about 220 (0.56%) showed activity. Shown is part of a subset that was picked to be rich in actives. A number with no mark means an inactive call.

test system: Escherichia coli K-12 BW25113; test: relative growth (OD600 normalised to plate interquartile mean) (fraction); higher = less growth inhibition, active = 0.2 or less; details: 50 µM; LB; incubation time: overnight (16-24 h)
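Also: Wild-type cells incubated without shaking, value is the mean of two biological replicates.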

SMILES | relative growth
Cc1ccc(S(=O)(=O)N(C)C[C@H]2OCCCC[C@H](C)Oc3ccc(NC(=O)Nc4ccccc4)cc3C(=O)N([C@H](C)CO)C[C@@H]2C)cc1 | 1.07
NC(=O)c1cc[n+](CC2=C(C(=O)[O-])N3C(=O)C(NC(=O)Cc4cccs4)C3SC2)cc1 (configuration not stated) | 0.634
CN(C)C(=O)C[C@@H]1CC[C@@H]2[C@H](COC[C@H](O)CN2S(=O)(=O)c2ccccc2)O1 | 1.02
C=C(CC[C@@H](C)[C@H]1CC[C@@]2(C)C3=C(C[C@H](O)[C@]12C)[C@@]1(C)CC[C@@H](OC(=O)CC(=O)O)C(C)(C)[C@@H]1CC3)[C@@H](C)C(=O)O | 0.89
C[C@H](CO)N1C[C@H](C)[C@@H](CN(C)C(=O)Nc2cccc3ccccc23)OCCCC[C@H](C)Oc2ccc(NS(C)(=O)=O)cc2C1=O | 1.01
C[C@H]1CN([C@@H](C)CO)C(=O)Cc2cc(NC(=O)C3CCCCC3)ccc2O[C@@H]1CN(C)S(C)(=O)=O | 0.992
C[C@H]1CCCCO[C@H](CN(C)S(C)(=O)=O)[C@@H](C)CN([C@@H](C)CO)C(=O)c2cc(NC(=O)c3ccncc3)ccc2O1 | 1.01
O=C(C[C@@H]1C[C@@H]2c3cc(NS(=O)(=O)c4ccc(F)cc4)ccc3O[C@@H]2[C@H](CO)O1)NC1CCCC1 | 0.992
C[C@@H]1CN([C@H](C)CO)C(=O)c2cc(NC(=O)Nc3cccc4ccccc34)ccc2O[C@@H]1CN(C)C(=O)NC1CCCCC1 | 1
COc1ccc(S(=O)(=O)N(C)C[C@@H]2OCCCC[C@@H](C)Oc3ccc(NC(=O)CCC(F)(F)F)cc3C(=O)N([C@H](C)CO)C[C@@H]2C)cc1 | 1.01
CC(C)NC(=O)N(C)C[C@@H]1Oc2ccc(NC(=O)Cc3ccccc3)cc2CC(=O)N([C@H](C)CO)C[C@H]1C | 0.977
C[C@@H]1CCCCO[C@@H](CN(C)C(=O)Nc2ccc3c(c2)OCO3)[C@@H](C)CN([C@H](C)CO)C(=O)c2cc(NC(=O)c3ccccc3)ccc2O1 | 1.01
CC1(C)S[C@@H]2[C@H](NC(=O)[C@H](NC(=O)N3CCNC3=O)c3ccccc3)C(=O)N2[C@H]1C(=O)O | 0.0984 (active)
Nc1nc(=O)c2nc(Br)n([C@@H]3O[C@@H]4COP(=O)(O)O[C@H]4[C@H]3O)c2[nH]1 | 1.03
O=c1c(O[C@@H]2O[C@H](CO)[C@@H](O)[C@H](O)[C@@H]2O[C@H]2OC[C@](O)(CO)[C@H]2O)c(-c2ccc(O)c(O)c2)oc2cc(O)cc(O)c12 | 1.02
CCCCCCCCCCCCCCCC(=O)OCC(NC(=O)C(Cl)Cl)C(O)c1ccc([N+](=O)[O-])cc1 (configuration not stated) | 0.559
C[C@H]1CCCCO[C@H](CN(C)C(=O)Nc2ccccc2)[C@@H](C)CN([C@@H](C)CO)C(=O)c2cc(NS(=O)(=O)c3cccs3)ccc2O1 | 1.02
C[C@@H]1CCCCO[C@@H](CN(C)C(=O)CCC(F)(F)F)[C@H](C)CN([C@H](C)CO)C(=O)c2cc(NS(=O)(=O)c3ccccc3)ccc2O1 | 0.994
COC1C=COC2(C)Oc3c(C)c(O)c4c(O)c(c5c(nc6cc(C)ccn65)c4c3C2=O)NC(=O)C(C)=CC=CC(C)C(O)C(C)C(O)C(C)C(OC(C)=O)C1C (configuration not stated) | 0.0499 (active)
C[C@@H]1CCCCO[C@H](CN(C)S(=O)(=O)c2ccc(Cl)cc2)[C@H](C)CN([C@@H](C)CO)C(=O)c2cc(NC(=O)c3ccncc3)ccc2O1 | 0.997
CN1CCN(c2cc3c(cc2F)c(=O)c(C(=O)O)cn3-c2ccc(F)cc2)CC1.Cl | 0.0477 (active)
C[C@H](CO)N1C[C@H](C)[C@@H](CN(C)C(=O)Nc2ccc(F)cc2)OCc2ccccc2-c2ccccc2C1=O | 0.975
NC[C@H]1O[C@H](O[C@H]2[C@H](O)[C@@H](O[C@H]3O[C@H](CO)[C@@H](O)[C@H](N)[C@H]3O)[C@H](N)C[C@@H]2N)[C@H](N)C[C@@H]1O | 0.0393 (active)

SMILES | relative growth
CO/N=C(\C(=O)N[C@@H]1C(=O)N2C(C(=O)O)=C(C)CS[C@H]12)c1csc(N)n1 | 0.0368 (active)
CC1C(NC(=O)C(=NOC(C)(C)C(=O)O)c2csc(N)n2)C(=O)N1S(=O)(=O)O (configuration not stated) | 0.0499 (active)
CC1(C)SC2C(NC(=O)C(NC(=O)N3CCNC3=O)c3ccccc3)C(=O)N2C1C(=O)[O-].[Na+] (configuration not stated) | 0.263
C[C@H]1CN([C@@H](C)CO)C(=O)c2cc(-c3ccncc3)cnc2O[C@H]1CN(C)S(=O)(=O)c1ccccc1 | 1.01
COc1ccc2c3c([nH]c2c1)[C@H](CO)N(C[C@]13CN(C1)C(=O)Cc1cccnc1)S(=O)(=O)c1ccc(cc1)C | 0.987
C[C@@H]1CN([C@H](C)CO)C(=O)c2cc(NC(=O)Nc3ccc(F)cc3)ccc2O[C@@H](C)CCCCO[C@H]1CN(C)C(=O)Nc1ccc(C(F)(F)F)cc1 | 1
C[N+](C)(CCOc1ccccc1)Cc1ccccc1.O=C([O-])c1cc2ccccc2cc1O | 0.93
COCC(=O)Nc1ccc2c(c1)C(=O)N(C)C[C@@H](OC)[C@H](C)CN(Cc1ccccc1C(=O)O)[C@H](C)CO2 | 1.02
C[C@H](CO)N1C[C@H](C)[C@@H](CN(C)C(=O)NC2CCCCC2)Oc2c(NC(=O)Nc3cccc4ccccc34)cccc2C1=O | 0.995
COc1ccc([Si](C)(C)[C@@H]2[C@@H](CC(=O)N3CCC[C@H]3CO)O[C@]3(C(=O)N(Cc4cccc(N5CCCCC5=O)c4)c4ccccc43)[C@H]2C)cc1 | 1.02
C[C@@H]1CN([C@@H](C)CO)C(=O)Cc2cc(NC(=O)Nc3ccc(C(F)(F)F)cc3)ccc2O[C@@H]1CN(C)Cc1ccc(C(=O)Nc2ccccc2N)cc1 | 1
CO[C@H]1C[C@H](O[C@H]2[C@H](C)[C@@H](O[C@H]3O[C@H](C)C[C@H](N(C)C)[C@H]3O)[C@@H](C)C[C@]3(CO3)C(=O)[C@H](C)[C@@H](O)[C@@H](C)[C@@H](C)OC(=O)[C@@H]2C)O[C@@H](C)[C@@H]1O | 0.954
Cn1nnnc1SCC1=C(C(=O)[O-])N2C(=O)C(NC(=O)C(OC=O)c3ccccc3)C2SC1.[Na+] (configuration not stated) | 0.365
Cn1sccc1=O | 0.0369 (active)
N[C@@H]1[C@H]2CN(c3nc4c(cc3F)c(=O)c(C(=O)O)cn4-c3ccc(F)cc3F)C[C@@H]12 | 0.0389 (active)
CO[C@H]1CN(C)C(=O)c2cc(NS(=O)(=O)CC(F)(F)F)ccc2OC[C@@H](C)N(Cc2nccs2)C[C@@H]1C | 0.962
Cc1ccc(S(=O)(=O)N(C)C[C@@H]2OCCCC[C@H](C)Oc3ccc(NC(=O)Nc4ccc(F)cc4)cc3C(=O)N([C@H](C)CO)C[C@H]2C)cc1 | 0.983
C[C@@H]1CCCCO[C@@H](CN(C)CC2CCCCC2)[C@@H](C)CN([C@H](C)CO)C(=O)c2cc(N(C)C)ccc2O1 | 1
CO/N=C(\C(=O)N[C@@H]1C(=O)N2C(C(=O)O)=C(C[n+]3ccn4ncccc43)CS[C@H]12)c1nsc(N)n1 | 0.0425 (active)
COc1ccc(C2=C(NC(=O)c3ccc(OC)cc3-c3cccc(OC)c3)C(=O)c3ccccc3C2=O)cc1 | 1.01
CN1C(=O)c2cc(NC(=O)c3cccs3)ccc2OC[C@H]2O[C@H](CC(=O)NCC(F)(F)F)CC[C@H]21 | 1
COc1ccc(CN(C)C[C@H]2OCCCC[C@H](C)Oc3ccc(NS(=O)(=O)c4ccc(C)cc4)cc3C(=O)N([C@@H](C)CO)C[C@@H]2C)cc1 | 0.982
NCCC(O)C(=O)NC1CC(N)C(OC2OC(CN)C(O)C(O)C2O)C(O)C1OC1OC(CO)C(O)C(N)C1O.O (configuration not stated) | 0.0465 (active)

SMILES | relative growth
CCC(C)C1NC(=O)C(CCNCS(=O)(=O)[O-])NC(=O)C(NC(=O)C(CCNCS(=O)(=O)[O-])NC(=O)C(NC(=O)C(CCNCS(=O)(=O)[O-])NC(=O)CCCCC(C)C)C(C)O)CCNC(=O)C(C(C)O)NC(=O)C(CCNCS(=O)(=O)[O-])NC(=O)C(CCNCS(=O)(=O)[O-])NC(=O)C(C(C)CC)NC1=O.[Na+].[Na+].[Na+].[Na+].[Na+] (configuration not stated) | 0.0529 (active)
CS(=O)(=O)c1cc(F)ccc1N | 0.965
C[C@H]1CCCCO[C@@H](CN(C)Cc2ccc(C(=O)Nc3ccccc3N)cc2)[C@@H](C)CN([C@@H](C)CO)C(=O)c2cc(N(C)C)ccc2O1 | 0.998
NCC1OC(OC2C(N)CC(N)C(O)C2OC2OC(CO)C(O)C2O)C(N)C(O)C1O.O=S(=O)(O)O (configuration not stated) | 0.78
O=C(O)CCC(=O)N1CC(=O)Nc2ccccc21 | 0.964
C=CC1=C(C(=O)O)N2C(=O)C(NC(=O)C(=NOCC(=O)O)c3csc(N)n3)C2SC1 (configuration not stated) | 1.01
CCc1nc2c(OCC(=O)c3ccc(Cl)cc3Cl)cccn2c1N(C)C(=O)COc1ccccc1 | 1.02
CON=C(C(=O)NC1C(=O)N2C(C(=O)O)=C(CSC(=O)c3ccco3)CSC12)c1csc(N)n1.Cl (configuration not stated) | 0.0447 (active)
Nc1nc(/C(=C/CC(=O)O)C(=O)N[C@@H]2C(=O)N3C(C(=O)O)=CCS[C@H]23)cs1 | 1.01
NC[C@@H]1O[C@H](O[C@H]2[C@@H](O)[C@H](O[C@@H]3[C@@H](O)[C@H](N)C[C@H](N)[C@H]3O[C@@H]3O[C@H](CO)[C@@H](O)C[C@H]3N)O[C@@H]2CO)[C@H](N)[C@@H](O)[C@@H]1O[C@H]1O[C@H](CO)[C@@H](O)[C@H](O)[C@@H]1O | 1.01
COc1cccc(S(=O)(=O)Nc2ccc3c(c2)OC[C@H](C)N(C(=O)Cc2cccnc2)C[C@H](C)[C@H](OC)CN(C)C3=O)c1 | 0.963
O=C(c1ccccc1F)N1CCNCC1 | 0.999
Cc1noc(C)c1S(=O)(=O)Nc1ccc2c(c1)C(=O)N([C@H](C)CO)C[C@H](C)[C@H](CN(C)Cc1ccncc1)O2 | 0.999
COCCc1nc2c([nH]1)c(=O)n(C)c(=O)n2C | 0.97
CC(C)CC#Cc1cnc2c(c1)C(=O)N([C@@H](C)CO)C[C@@H](C)[C@@H](CN(C)C(=O)CCN1CCCCC1)O2 | 0.965
CC1(C)SC2C(N3C(=O)C(c4ccccc4)NC3(C)C)C(=O)N2C1C(=O)[O-].[K+] (configuration not stated) | 0.0443 (active)
COc1ccccc1-c1ccc2c(c1)O[C@H](CN(C)C(=O)c1ccncc1)[C@@H](C)CN([C@H](C)CO)S2(=O)=O | 1.01
C[C@@H]1CCCCO[C@@H](CN(C)CC2CCCCC2)[C@@H](C)CN([C@H](C)CO)C(=O)c2cc(NS(=O)(=O)c3ccccc3)ccc2O1 | 0.975
COc1ccc(CN(C)C[C@@H]2Oc3c(NC(=O)Nc4ccc(C(F)(F)F)cc4)cccc3C(=O)N([C@@H](C)CO)C[C@H]2C)cc1 | 0.818
CN1C=C(C(=O)OCCS(C)(=O)=O)C(C(=O)OCCS(C)(=O)=O)=CC(c2ccc(CO)cc2)=C[C@@H]1C1CC1 | 1.02
O=C1NCCN1c1ncc([N+](=O)[O-])s1 | 0.0407 (active)
